Test results reported in a collection of fitness landscapes (doi:10.1016/j.celrep.2020.107928).
In all, about 81,000 sequences were measured (“one-hybrid fitness for binding NBS DNA”: median about -0.1, highest 2% from about 0.36 on). The sample holds the highest values, similar sequences and a random draw of the others, so the mix is not that of the screen.

B1: Caulobacter ParB omega fusion; a variant is named by its letters at X, in order, B8GW30 (parent)
chain: MESVVVGEPGMSEGRRGLGRGLSALLGEVDAAPAQAPGEQLGGSREAPIEILQRNPDQPRRTFREEDLEDLSNSIREKGVLQPILVRPSPDTAGEYQIVAGERAWRAAQRAGLKTVPIMVRELDDLAVLEIGIIENVQRADLNVLEEALSYKVLMEKFERTQENIAQTIGKSXSHVANXMRLLXLPDEVQSYLVSGELTAXHARAIAAAADPVALAKQIIEGGLSVRETEALARKAPNLSAGKSKGGRPPRVKDTDTQALESDLSSVLGLDVSIDHRGSTGTLTITYATLEQLDDLCNRLTRGI

Variants of: B1
Experiment: one-hybrid fitness for binding NBS DNA (the Noc-binding site; scaled: cognate 1, non-cognate 0); higher = stronger binding
Conditions: with NBS DNA site
Method in brief: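 In E. coli USO, a HIS3 reporter with its site placed 19 bp from the promoter was used to select Caulobacter ParB variants randomised at four specificity codons. Growth lasted 48 hours at 37°C on histidine-free M9 containing 0.1 mM IPTG and 5 mM 3-AT. Fitness was taken as the log change in variant-to-wild-type read ratio from Illumina sequencing of pre- and post-selection plasmids, rescaled between the non-cognate and cognate sites.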

Variant | one-hybrid fitness for binding NBS DNA
GNCM | ≤ 0.2
LRKY | ≤ 0.2
GYLG | ≤ 0.2
KRMH | ≤ 0.2
FYYR | ≤ 0.2
DHLS | ≤ 0.2
ANLH | ≤ 0.2
SFVC | ≤ 0.2
PQMI | ≤ 0.2
AHHY | ≤ 0.2
RHNK | ≤ 0.2
QMCI | ≤ 0.2
PANW | ≤ 0.2
VVKL | ≤ 0.2
QRMH | 0.499
QTMS | 0.463
QCMY | ≤ 0.2
QTMN | ≤ 0.2
QRMD | 0.26
QRMP | ≤ 0.2
QPMY | ≤ 0.2
QRMS | 0.623
QTMH | 0.263
QRMY | 0.463

Variant | one-hybrid fitness for binding NBS DNA
QRMN | 0.295
QRML | 0.219
YNGT | ≤ 0.2
HRHE | ≤ 0.2
VIRT | ≤ 0.2
WQEG | ≤ 0.2
FKND | ≤ 0.2
AVDT | ≤ 0.2
IGHS | ≤ 0.2
QQPS | 0.26
QQPH | ≤ 0.2
QQIT | 0.389
QQPT | 0.379
QQIS | 0.352
QQID | ≤ 0.2
MQSG | ≤ 0.2
VVCV | ≤ 0.2
YLMA | ≤ 0.2
QYTH | 0.202
QYTP | ≤ 0.2
QYTT | 0.401
QYTM | ≤ 0.2
QYTS | 0.396
QYTR | 0.572

Variant | one-hybrid fitness for binding NBS DNA
QYTD | ≤ 0.2
QYTY | ≤ 0.2
QYTN | ≤ 0.2
AEMG | ≤ 0.2
GTMM | ≤ 0.2
HAVV | ≤ 0.2
QQND | ≤ 0.2
QQDR | 0.388
QQNR | 0.786
QQNH | 0.355
QQDP | ≤ 0.2
QQDC | ≤ 0.2
MWSL | ≤ 0.2
SQER | ≤ 0.2
THTW | ≤ 0.2
TSGY | ≤ 0.2
ASWL | ≤ 0.2
TAQM | ≤ 0.2
QTME | ≤ 0.2
QAFS | 0.218
QAFD | ≤ 0.2
QAFR | 0.427
QAAR | 0.511
QAAD | ≤ 0.2

Variant | one-hybrid fitness for binding NBS DNA
QAAN | ≤ 0.2
PSVW | ≤ 0.2
VMFK | ≤ 0.2
EIKV | ≤ 0.2
RPPM | ≤ 0.2
RAPR | ≤ 0.2
RAGP | ≤ 0.2
RANR | 0.507
RAGR | 0.471
RANN | ≤ 0.2
RALR | 0.32
RADR | ≤ 0.2
RAIR | 0.207
RAGH | ≤ 0.2
RAYR | 0.412
RARR | 0.635
RAWR | 0.248
YIKT | ≤ 0.2
MVAC | ≤ 0.2
NQHS | ≤ 0.2
NVTV | ≤ 0.2
SDLG | ≤ 0.2
PSTD | ≤ 0.2
PRAY | ≤ 0.2

Variant | one-hybrid fitness for binding NBS DNA
THTY | ≤ 0.2
TQQW | ≤ 0.2
PELM | ≤ 0.2
PRWT | ≤ 0.2
RAHP | ≤ 0.2
RACP | ≤ 0.2
RASD | ≤ 0.2
RAQH | ≤ 0.2
RACR | 0.379
RASP | ≤ 0.2
RAHR | 0.487
RAQM | ≤ 0.2
RACH | ≤ 0.2
RAHH | ≤ 0.2
RAQR | 0.43
RASR | 0.417
FSRL | ≤ 0.2
GGQY | ≤ 0.2
MRLP | ≤ 0.2
AHPF | ≤ 0.2
YNKI | ≤ 0.2
KTLA | ≤ 0.2
NNIC | ≤ 0.2
PFKH | ≤ 0.2

Variant | one-hybrid fitness for binding NBS DNA
HTRG | ≤ 0.2
QMRP | 0.291
QMRN | 0.439
QMYS | 0.405
QMDN | ≤ 0.2
QMIS | 0.289
QMRS | 0.691
QMRF | 0.303
QMRH | 0.584
QMRD | 0.277
QMLS | 0.317
QMPS | 0.235
QMYN | ≤ 0.2
AQGA | ≤ 0.2
NRGC | ≤ 0.2
PIMT | ≤ 0.2
PWNH | ≤ 0.2
RINY | ≤ 0.2
GPRC | ≤ 0.2
TMHE | ≤ 0.2
KEWT | ≤ 0.2
MTEF | ≤ 0.2
QMAS | 0.389
QMAH | 0.231

Variant | one-hybrid fitness for binding NBS DNA
QMAD | ≤ 0.2
VIGG | ≤ 0.2
QMWK | ≤ 0.2
QCKK | 0.485
QTVK | ≤ 0.2
QKKK | 0.437
QTKK | 0.596
QKIK | ≤ 0.2
QMKK | 0.436
QLKK | 0.346
QPKK | ≤ 0.2
QTSK | 0.224
QMPK | ≤ 0.2
QKVK | ≤ 0.2
THAP | ≤ 0.2
SMSM | ≤ 0.2
VLYQ | ≤ 0.2
MNTI | ≤ 0.2
MEPN | ≤ 0.2
DERT | ≤ 0.2
AAYK | ≤ 0.2
LNIG | ≤ 0.2
VYES | ≤ 0.2
PHHR | ≤ 0.2

Variant | one-hybrid fitness for binding NBS DNA
NAEF | ≤ 0.2
NGVK | ≤ 0.2
AANT | ≤ 0.2
QHKK | 0.416
QIKK | 0.243
QAKK | 0.396
QRKK | 0.777
QSVK | ≤ 0.2
QAVK | ≤ 0.2
QRLK | 0.329
QRVK | 0.218
QSKK | 0.412
QAHK | ≤ 0.2
QHRK | 0.362
QHQK | ≤ 0.2
TDTW | ≤ 0.2
VHWG | ≤ 0.2
DTCT | ≤ 0.2
VLPC | ≤ 0.2
GGCG | ≤ 0.2
PDVF | ≤ 0.2
YPIT | ≤ 0.2
SGYG | ≤ 0.2
SCFT | ≤ 0.2

Variant | one-hybrid fitness for binding NBS DNA
METY | ≤ 0.2
RCMH | ≤ 0.2
RRMS | 0.628
RRMP | ≤ 0.2
RRMD | ≤ 0.2
RRMN | 0.245
RRMH | 0.403
TKWD | ≤ 0.2
AEDA | ≤ 0.2
APCN | ≤ 0.2
YRRI | ≤ 0.2
AVHL | ≤ 0.2
TDRM | ≤ 0.2
TYEH | ≤ 0.2
HSVS | ≤ 0.2
ARTM | ≤ 0.2
HHLA | ≤ 0.2
QYMH | ≤ 0.2
QYMY | 0.453
QTMP | ≤ 0.2
QMMT | 0.378
QYMP | ≤ 0.2
QYMS | 0.314
QMMS | 0.333

Variant | one-hybrid fitness for binding NBS DNA
QTMD | ≤ 0.2
QMMF | ≤ 0.2
QYMN | ≤ 0.2
QYMT | 0.416
QTMT | 0.551
CSAE | ≤ 0.2
YFMR | ≤ 0.2
TNFF | ≤ 0.2
AHDA | ≤ 0.2
FHFL | ≤ 0.2
CNVL | ≤ 0.2
HYMT | ≤ 0.2
QKMT | 0.424
QCMT | 0.477
QAMT | 0.346
QRMC | 0.333
QSMT | 0.368
QLMT | 0.34
QKMY | 0.224
QRMG | 0.329
QRMT | 0.729
QPMT | ≤ 0.2
QIMT | 0.219
QKMN | ≤ 0.2

Variant | one-hybrid fitness for binding NBS DNA
QLVV | ≤ 0.2
KKDV | ≤ 0.2
RLWA | ≤ 0.2
WGTT | ≤ 0.2
PARD | ≤ 0.2
RCAQ | ≤ 0.2
FSIR | ≤ 0.2
RTFH | ≤ 0.2
RTFT | 0.417
RTAT | 0.499
RTAQ | ≤ 0.2
RTFP | ≤ 0.2
RTAF | ≤ 0.2
YRWR | ≤ 0.2
QYAW | ≤ 0.2
CWPD | ≤ 0.2
IVKR | ≤ 0.2
TREN | ≤ 0.2
RVKD | ≤ 0.2
RVKS | 0.578
RVKR | 0.665
RVKT | 0.652
RVVR | 0.3
RVKN | 0.203

Variant | one-hybrid fitness for binding NBS DNA
RVVT | 0.261
RVKP | ≤ 0.2
RVKH | 0.321
DVAM | ≤ 0.2
FLSS | ≤ 0.2
SKYT | ≤ 0.2
PHGE | ≤ 0.2
KVPL | ≤ 0.2
QVVT | 0.248
QVKN | ≤ 0.2
QVKT | 0.564
QVVY | ≤ 0.2
QVKP | ≤ 0.2
QVKM | 0.229
QVKY | 0.383
QVKS | 0.49
QVKH | 0.38
QVKQ | 0.241
QVYY | ≤ 0.2
QVKD | ≤ 0.2
MVLL | ≤ 0.2
KYVG | ≤ 0.2
NCLS | ≤ 0.2
FLLI | ≤ 0.2

Variant | one-hybrid fitness for binding NBS DNA
SFTN | ≤ 0.2
QSWH | ≤ 0.2
PPWR | ≤ 0.2
RQTM | ≤ 0.2
RQTR | 0.497
RQTP | ≤ 0.2
RQTS | 0.436
RQTH | ≤ 0.2
RQTT | 0.487
RQTN | ≤ 0.2
RQTD | ≤ 0.2
RQTQ | ≤ 0.2
KQNL | ≤ 0.2
SITL | ≤ 0.2
CLCV | ≤ 0.2
LGTW | ≤ 0.2
DDVR | ≤ 0.2
LTIS | ≤ 0.2
